# Screening data deposited in PubChem BioAssay by National Center for Advancing Translational Sciences (NCATS).
# Most compounds without a hit are left out; they make up all but 6.1% or so of the library.
# D1 PAM – human D1 dopamine receptor positive modulation; P21728; HEK293 TREx D1 cells, calcium flux, dopamine EC20 potentiation; potentiation, % at 10 µM; 0.036% of 360,000 active; in the data active = potentiation above about 30%; note: 0% is about no effect
# D3 ag – D3 dopamine receptor (human) agonism | P35462 | D3R DiscoveRx beta-arrestin cells, luminescence, 90 min | max activation, % | 0.58% of 410,000 active | AID 652048; in the data active = max activation above about 30%; note: 0% is about no effect
# Target sequence (P35462 whole entry, looked up): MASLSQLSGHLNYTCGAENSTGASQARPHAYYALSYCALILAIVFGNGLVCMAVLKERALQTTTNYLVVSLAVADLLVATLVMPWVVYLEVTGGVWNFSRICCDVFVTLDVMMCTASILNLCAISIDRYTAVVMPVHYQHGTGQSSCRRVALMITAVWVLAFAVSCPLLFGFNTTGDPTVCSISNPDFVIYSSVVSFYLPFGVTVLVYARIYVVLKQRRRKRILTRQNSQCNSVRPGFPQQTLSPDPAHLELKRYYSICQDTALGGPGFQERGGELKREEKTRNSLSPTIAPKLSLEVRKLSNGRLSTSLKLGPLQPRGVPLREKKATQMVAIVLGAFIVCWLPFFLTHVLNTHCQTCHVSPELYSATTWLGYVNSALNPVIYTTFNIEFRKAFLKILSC
#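 Agonist-mode cell screen: cells plated at 1500/well and incubated overnight at 37 °C, then exposed to library compounds for 90 min at 37 °C. Detection reagent was added for 30–60 min at room temperature, and luminescence was read.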
# D1 ag – agonists of human D1 dopamine receptor | P21728 | HEK293 T-REx D1 cells, calcium flux, agonist mode | activation, % at 2 µM | 1% of 360,000 active; in the data active = activation above about 30%; note: 0% is about no effect
#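 Inducible HEK293 T-REx D1 cells, force-coupled to calcium signalling, were plated at 4000 cells/well with tetracycline and held overnight at 30 C. After no-wash calcium dye loading, compound-evoked calcium rise over 180 s flagged agonists.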
# ERG-DNA inh – inhibitors of human ERG Ets domain-DNA interaction; P11308; fluorescence polarization, His-ERG Ets domain / labelled DNA; Potency, µM (highest dose often 76.9 µM), without a hit: at the top dose FP activity, negative = inhibition, most hits filed as inhibitors; 0.028% of 370,000 active; active = well fitted inhibition curve with a large enough effect in the polarisation, with a control signal flat; inconclusive = small, poorly fitted or top-dose-only effect, or effect the other way, or a change in a side signal; inactive = no such curve, though single readings can be large or run the other way; the % refers to the polarisation;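 note: polarization taken with two DNA probes labelled with fluorescein and Texas red; potency is the fitted concentration of half-maximal effect; % of control where 0% means no effect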
#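 His-tagged ERG Ets domain (1 uM in the protein solution; 300mM KCl, 50mM Tris-HCl, 1mM EDTA, 1mM DTT, pH 7.5) received compound, then a probe mix of 5 nM fluorescein-DNA and 100nM Texas-615-DNA. Fluorescence polarization was read for both dyes.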
# DRD3 antagonist – D3 dopamine receptor (human) antagonism; P35462; D3R cells, DiscoveRx beta-arrestin luminescence, antagonist mode; stronger effect = lower value; max response, negative = inhibition, %; 2.5% of 360,000 active; AID 652054; in the data active = max response below about -50%; inconclusive = no clear call, values can overlap the other calls; note: % is set by controls: 0 for no effect and ±100 for the full control effect
#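 Cells plated overnight at 1500 cells/well, then exposed to library compounds with dopamine controls for 90 minutes at 37 degrees C. DiscoveRx reagent added for 30–60 minutes at room temperature; luminescence read, quantitative HTS format.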
# D1 antag – blocks dopamine activation of the human D1 receptor; 3.2% of 360,000 active; activity change, negative = inhibition, % at 10 µM; P21728; HEK293 TREx D1 cells, calcium flux, dopamine EC80; stronger effect = lower value; in the data active = activity change below about -30%; note: % is set by controls: 0 for no effect and ±100 for the full control effect
#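 After overnight tetracycline induction at 30 C, force-coupled D1 HEK293 cells took up a no-wash calcium dye at room temperature. Compounds were added and monitored 180 s, and the response to EC80 dopamine was then recorded.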
# The depositor's hits bear a star; ? = inconclusive; nt = no result given.
SMILES,D1 PAM,D3 ag,D1 ag,ERG-DNA inh,DRD3 antagonist,D1 antag
COc1ccc(C(=O)c2cnc3cc4c(cc3c2C)OCO4)cc1,0.6,13.6,-0.3,-1.9%,22.5,-30.2*
CC(Sc1nc2ccccc2s1)C(=O)N(C)Cc1ccccc1 (stereo not given),-7.8,2.5,0.3,-1.3%,-7.1,1.6
c1ccc(Cn2c(-c3ccccc3)c[n+]3c2SCCC3)cc1,-21.7,-7.6,-0.3,0.5%,1.2,-24.6
O=C(CSc1nc2[nH]ncc2c(=O)[nH]1)NCc1ccccc1Cl,-2.5,1.4,2.3,-7.3%,10.6,16.8
CN1CCN(C(=O)C23CC4CC(C)(CC(C)(C4)C2)C3)CC1,-4.4,-20.5,2.7,14.5%,-71.2*,1.3
CCN(CC)S(=O)(=O)c1ccc(C(=O)NCCSc2c(-c3ccccc3)[nH]c3ccccc23)cc1,-1.6,-4.8,2.6,0.1%,nt,3.2
CCOc1cc(C(=O)N(C)c2ccccc2)cc(OCC)c1OCC,-4.7,6.1,-2.5,-5.4%,0.8,15.6
CCCCCc1cc(=O)oc2c(C(CCN3CCN(c4ccccc4)CC3)c3ccc4c(c3)OCO4)c(OC)cc(OC)c12 (stereo not given),-6.0,-41.4,2.0,7.7%,-69.4*,-31.5*
CCOC(=O)c1c(C)n(-c2ccc(C)cc2)c2ccc(OCC(O)CNCC3CCCO3)cc12 (stereo not given),-0.2,-8.8,60.2*,1.0%,6.5,34.6
CCCCN(Cc1ccccc1)S(=O)(=O)c1ccc2c(c1)CCN2C(=O)C1CCC1,0.9,5.5,17.6,2.3%,nt,-2.5
CCOC(=O)c1cccc(NC(=O)CSc2ncc3c(n2)-c2ccc(Cl)cc2N(Cc2ccccc2)S3(=O)=O)c1,-0.1,-12.8,7.5,0.4%,nt,-75.2*
O=C(NCCCN1CCCCC1)c1ccc2c(=O)n(CCc3ccccc3)c(=O)[nH]c2c1,-7.8,-10.0,0.7,1.5%,2.4,-45.9*
O=C([O-])c1cc(-c2ccccc2)cc(-c2ccccc2)[n+]1CCc1ccc(Cl)cc1,nt,-30.5,nt,-6.5%,2.0,nt
Cc1cccc(NC(=O)c2nc[nH]c2C(=O)N[C@@H](C)C(=O)OCc2ccccc2)c1,-4.2,10.0,2.3,-13.3%,39.4,-33.0*
CCC[C@@H](CN1CCC[C@H]1CN1C(N)=NC[C@@H]1Cc1ccccc1)N1C[C@@H](Cc2ccccc2)N(CCCC2CCCC2)C1=N,nt,-55.4,nt,-0.6%,-64.1*,nt
CC(C)(C)NC(=O)CN(Cc1ccco1)C(=O)CCC(=O)Nc1nccs1,0.8,-3.9,1.0,7.6%,-5.4,-30.6*
COc1ccc(C(O)Cn2ccsc2=NC(C)=O)cc1 (stereo not given),-6.2,-1.9,1.0,1.1%,3.2,0.5
CCN(CC)S(=O)(=O)c1ccc(C)c(NC(=S)NC2CCCCC2)c1,-6.2,-2.6,16.3,0.5%,-18.5,-80.1*
CC(=O)c1cccc(NC(=S)NC(=O)c2ccc(C)cc2Cl)c1,-0.5,1.4,6.5,1.6%,21.0,-19.1
COc1ccc(Br)cc1S(=O)(=O)NCc1ccccc1,0.6,3.6,1.0,6.4%,4.5,-4.5
CC(C)CCNC(=O)C(=O)Nc1cc2c3c(c1)CCC(=O)N3CCC2,-11.3,4.3,0.6,-9.9%,2.2,4.1
CN(C)c1ccc(/C=N/N(CCO)C2=NS(=O)(=O)c3ccccc32)cc1,1.6,-5.2,40.4*,-6.0%,?,6.6
Fc1ccc(CNc2nc(-c3ccc(Cl)cc3)cc(C(F)(F)F)n2)cc1,1.6,-15.1,26.1,-1.3%,nt,-2.3
O=C(COC(=O)c1ccc(-c2nnc(-c3ccccc3)o2)cc1)c1ccccc1,-0.3,-4.2,1.9,5.5%,5.2,15.6
Cc1ccccc1OCCC(=O)Nc1ccc(S(=O)(=O)N(C)C2CCN(C)CC2)cc1,-1.1,-28.1,55.4*,-3.9%,-61.4*,-66.1*
SMILES,D1 PAM,D3 ag,D1 ag,ERG-DNA inh,DRD3 antagonist,D1 antag
CCc1nnc(NS(=O)(=O)c2ccc(NC(=S)NC(=O)c3ccc(OC)c(OC)c3)cc2)s1,5.3,2.7,1.9,-5.3%,2.4,-2.4
CC1CC1C(=O)Nc1nc2ccc(Cl)cc2s1 (stereo not given),nt,3.6,nt,-1.6%,8.6,nt
NCC12CC3CC(C1)CC(c1ccc(Cl)cc1)(C3)C2,-9.1,-1.1,38.5*,14.1%,-5.5,-11.3
COc1ccc(NC(=O)CCN2CCC(C)CC2)cc1,-3.9,-6.3,3.0,2.4%,-75.6*,-2.4
COc1cc(/C=C/C(=O)c2ccc([N+](=O)[O-])o2)ccc1O,2.9,-31.4,-0.4,5.3%,-98.0*,0.7
O=C(NC(=S)N1CCN(c2ccc([N+](=O)[O-])cc2)CC1)c1ccccc1,-7.8,-0.2,-0.7,-0.5%,-20.7,-9.3
Cc1cc2oc(=O)cc(CN3CCCC3)c2cc1Cl,nt,-7.7,nt,nt,?,nt
O=C(N/N=C/c1ccccc1[N+](=O)[O-])c1ccc2c(c1)OCCO2,-6.0,1.9,0.5,-2.9%,1.5,-1.8
NC(N)=NS(=O)(=O)c1ccc(N)cc1,-1.9,-90.1,1.1,-17.0%,-53.6*,-74.9*
COC(=O)c1cnc(Oc2ccc(NC(=O)NC(=O)c3c(OC)cccc3OC)cc2)cc1C(F)(F)F,-10.9,-11.1,2.4,7.6%,-29.5,-54.4*
COc1ccc(/C=C2\SC(=S)N(NC(=O)c3ccncc3)C2=O)cc1OC,-5.6,nt,0.9,nt,nt,6.4
CN(C)C(=O)CSc1nc2cc(S(=O)(=O)N3CCOCC3)ccc2o1,nt,0.6,nt,9.1%,16.8,nt
CCOc1ccc(NC(=O)C2CCN(C(=O)NC3CCCCC3)CC2)cc1,3.5,0.2,-0.6,9.1%,-11.3,-35.5*
CC1CCCC(NC(=S)Nc2ccc(SC(F)F)cc2)C1C (stereo not given),-9.4,3.9,18.3,3.5%,22.7,-43.9*
CCc1nc(NCc2cccs2)c2nnn(Cc3ccccc3)c2n1,nt,-3.5,nt,nt,0.0,nt
CCN(CC)c1ccc(NC(=O)c2ccc(Br)o2)c(C)c1,-8.9,2.0,34.6*,-4.3%,-73.2*,-1.2
CSCc1cc(N(C)c2ccccc2)nc(-c2ccccn2)n1,-5.4,-11.2,2.1,-14.7%,-75.4*,-3.3
COc1cc(CNc2ccc3[nH]c(=O)[nH]c3c2)ccc1OCc1ccccc1C,1.9,12.0,3.4,-6.9%,-17.0,-56.8*
